In patent US20060193821, “Aptamers to the human IL-12 cytokine family and their use as autoimmune disease therapeutics” (published 2006):

What follows are sequences tested against IL-12 (human, p35/p40 heterodimer) (Homo sapiens, UniProt P29459;P29460 SEQ:57-253,SEQ:23-328) (assay: competition; fold specificity for IL-23 over IL-12; 250 nM IL-12, saturation re-analysis of competition data). Details: G4; XNA; deoxy A and G, 2'-OMe C and U.
IL-12 (human, p35/p40 heterodimer), sequence (P29459 23-219, chain 1 of 2): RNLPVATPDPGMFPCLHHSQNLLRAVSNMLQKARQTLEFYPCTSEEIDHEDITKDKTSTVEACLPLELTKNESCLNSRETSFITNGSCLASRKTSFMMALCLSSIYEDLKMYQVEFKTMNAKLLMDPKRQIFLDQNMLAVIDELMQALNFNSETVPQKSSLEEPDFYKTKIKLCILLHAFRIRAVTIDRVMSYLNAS
IL-12 (human, p35/p40 heterodimer), sequence (P29460 23-328, chain 2 of 2): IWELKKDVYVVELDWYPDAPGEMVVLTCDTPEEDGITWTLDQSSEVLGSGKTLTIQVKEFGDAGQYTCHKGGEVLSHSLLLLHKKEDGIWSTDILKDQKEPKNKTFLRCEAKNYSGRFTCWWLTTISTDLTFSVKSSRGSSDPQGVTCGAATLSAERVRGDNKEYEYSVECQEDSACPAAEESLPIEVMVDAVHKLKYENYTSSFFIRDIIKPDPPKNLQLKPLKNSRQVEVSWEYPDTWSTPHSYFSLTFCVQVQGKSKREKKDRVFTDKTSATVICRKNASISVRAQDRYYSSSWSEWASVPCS
Experimental: Several of the minimized constructs from the dRmY Selection 2 were also assayed in a competition format in which cold aptamer was titrated and competed away trace ³²P ATP labeled aptamer In the competition assay, the [IL-23] was held constant, the [trace labeled aptamer] was held constant, and the [unlabeled aptamer] was varied. The KD was calculated by fitting the following equation to the data: Fraction aptamer bound=amplitude*([aptamer]/(KD+[aptamer]))+background binding.
The competitive binding data was re-analyzed in a saturation binding experiment where the concentration of ligand (aptamer) was varied and the concentration of receptor ([…]) was held constant and the [bound aptamer] was plotted versus the [total input aptamer].
For ACAGGCAAGUAAUUGGGGAGUGCGGGCGGGGUGU, the binding signal was 33 fold.
